# Data as given in PubChem BioAssay AID449762 (Southern Research Specialized Biocontainment Screening …, 2010).
# The campaign covered roughly 330,000 compounds. About 1,900 (0.58%) were called active. Another 4% or so got no clear call; they are omitted. Rule as the data show it: inconclusive = inhibition above about 70% without an active follow-up result; inactive = below that. These entries were drawn from the full list. Results with a measured potency or affinity are listed apart.
# Test: M. tuberculosis growth inhibition, HTS (AID 449762);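 also: bacterial growth assessed after seven days of incubation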
# Settings: M. tuberculosis H37Rv growth inhibition, 7H9 media; at 25 µM; hits give high values
row,SMILES,inhibition
1,Nc1c(C(=O)c2ccc(Cl)cc2)oc2ccccc12,-21.2% (inactive)
2,Cc1cc(C)c(NC(=O)C(C)(C)C)c(Cl)c1,-1.65% (inactive)
3,COc1ccc(C(CNC(=O)C(C)(C)Oc2ccc(Cl)cc2)N2CCCC2)cc1 (configuration not stated),-9.42% (inactive)
4,COc1ccc(C(CNC(=O)C(C)(C)Oc2ccc(Cl)cc2)N2CCCCC2)cc1 (configuration not stated),-12.8% (inactive)
5,CCN(CC)S(=O)(=O)c1ccc(NC(=O)c2ccc(Cl)nc2)cc1,4% (inactive)
6,O=C(O)c1ccccc1/C=N/Nc1ccc(S(=O)(=O)N2CCCC2)cc1[N+](=O)[O-],-1.83% (inactive)
7,COc1ccc(Cc2nc3ccc(C(=O)N(C)C(C)c4nccs4)cc3o2)cc1 (configuration not stated),1.57% (inactive)
8,COc1ccc(-c2ccc([C@H]3[C@H]4C=CC[C@@H](C)[C@@H]4C(=O)N3Cc3ccccc3)c(F)c2)cc1C,-3.73% (inactive)
9,CCC(C)n1ncn(-c2ccc(N3CCN(c4ccc(OCC5COC(Cn6cncn6)(c6ccc(Cl)cc6Cl)O5)cc4)CC3)cc2)c1=O (configuration not stated),-3.37% (inactive)
10,CC1(c2ccc(Cl)cc2Cl)OCC(Cn2ccnc2)O1 (configuration not stated),-2.41% (inactive)
11,FC(F)(F)c1cc(N2CCNCC2)c2ccccc2n1,4.5% (inactive)
12,COc1ccc2cc(S(=O)(=O)NCc3cccnc3)ccc2c1,-6.19% (inactive)
13,Oc1ccccc1-c1nnc(COc2ccc(Cl)cc2Cl)o1,2.32% (inactive)
14,c1ccc(OCc2nnc(-c3ccccc3)o2)cc1,3.84% (inactive)
15,Cc1ccccc1C(=O)Nc1cccc(-c2cn3ccccc3n2)c1,35.7% (inactive)
16,O=C(O)CCC(=O)Nc1nnc(C(F)(F)F)s1,5.81% (inactive)
17,Cc1nnc(NC(=O)CCC(=O)NC2CCCCCCC2)s1,2.33% (inactive)
18,CC(=O)c1cccc(S(=O)(=O)NCCC(=O)NC2CCCCCC2)c1,2.95% (inactive)
19,CCN(CC)S(=O)(=O)c1ccc(NC(=O)c2ccc(Sc3nncn3C)c([N+](=O)[O-])c2)cc1,3.9% (inactive)

row,SMILES,inhibition
1,COCCn1c(O)c(/C=N/NC(=O)CSC(=S)N2CCCC2)c(=O)[nH]c1=S,-6.24% (inactive)
2,CCOc1ccccc1NC(=O)C1CCCN(c2c(CC)c(C)nc3ncnn23)C1 (configuration not stated),3.2% (inactive)
3,CCN(c1cccc(C)c1)S(=O)(=O)c1nnc(NC(=O)c2ccco2)s1,-5.15% (inactive)
4,Cc1csc(NC(=O)c2c(O)c3c(n(CC(C)C)c2=O)CCCC3)n1,65.9% (inactive)
5,CC(C)Cn1c2c(c(O)c(C(=O)Nc3nccs3)c1=O)CCCC2,8.72% (inactive)
6,CC(=C1C(=O)c2ccccc2C1=O)N1CCN(c2ccc(F)cc2)CC1,-0.18% (inactive)
7,CCC(Sc1ccccc1C(=O)O)C(=O)O (configuration not stated),5.4% (inactive)
8,O=C(O)c1ccccc1SSc1ccccc1C(=O)O,-0.04% (inactive)
9,COc1ccc(CN2CCN(Cc3cccc(Oc4ccccc4)c3)CC2)c(OC)c1OC,22.7% (inactive)
10,Cn1c(C(=O)N2CCCC(C(=O)NCCCSC3CCCCC3)C2)cc2sccc21 (configuration not stated),67.2% (inactive)
11,Cc1cc(C)n2nc(N)c(N=Nc3ccc(Cl)cc3)c2n1,5.04% (inactive)
12,Cc1cc(C)n2nc(N)c(N=Nc3ccc4c(c3)OCO4)c2n1,1.48% (inactive)
13,CC(C)CNC(=S)N(CCN(C)C)Cc1cc2cc3c(cc2[nH]c1=O)OCCO3,-7.36% (inactive)
14,COc1ccc(OC)c(NC(=O)CSc2nncc(=O)n2N)c1,-3.14% (inactive)
15,CC(=O)N1CC(C)Sc2ccc(S(=O)(=O)NC3CCCCC3)cc21 (configuration not stated),0.78% (inactive)
16,NC(=O)NCC(=O)N1CCC(C(O)(c2ccccc2)c2ccccc2)CC1,-4.38% (inactive)
17,COc1ccc(Cc2nnc(SCC(=O)N3CCc4ccccc4C3)o2)cc1,-4.27% (inactive)
18,COc1ccc(-c2nnc(SCC(=O)N3CCCC3)o2)cc1,-2.88% (inactive)
19,Cc1cccc(C)c1OCCOC(=O)c1cccc(S(=O)(=O)N2CCOCC2)c1,-2.97% (inactive)

row,SMILES,inhibition
1,COc1cccc(C(=O)OCC(=O)N2CCc3ccccc3C2)c1OC,-0.41% (inactive)
2,Cc1cccc(C(=O)OCC(=O)N2CCCCCC2)c1O,20.7% (inactive)
3,COc1ccccc1N1CCN(S(=O)(=O)c2ccc(Br)s2)CC1,-5.24% (inactive)
4,Cc1c(Cl)cccc1NC(=O)Nc1cc(C(C)(C)C)nn1C,2.96% (inactive)
5,Cn1nc(C(C)(C)C)cc1NC(=O)Nc1ccc(Cl)cc1,6.33% (inactive)
6,CC(C)c1ccc(OCC(O)CNC(C)c2ccccc2)cc1 (configuration not stated),15.1% (inactive)
7,COc1ccc(OCC(O)CNC(C)c2ccccc2)cc1 (configuration not stated),-6.83% (inactive)
8,C[C@H](NC(=O)C1CC(=O)N(c2ccc3c(c2)OCCO3)C1)C(=O)NCc1ccco1 (some centres not stated),0.57% (inactive)
9,COc1ccc(-n2nc3c(N4CCC(C(=O)NCc5ccccc5C)CC4)nnc(C)c3c2C)cc1,8.33% (inactive)
10,Cc1ccc(-n2nc3c(N4CCC(C(=O)NCCc5ccccc5C)CC4)nnc(C)c3c2C)cc1,5.89% (inactive)
11,COC(CNC(=O)CNC(=S)N(CCCN1CCOCC1)Cc1cccs1)OC,12.5% (inactive)
12,Cc1nc(Nc2ccc(Br)cc2Br)c([N+](=O)[O-])c(=O)[nH]1,0.85% (inactive)
13,Cc1sc2ncnc(Sc3nc4ccccc4s3)c2c1C,-4.93% (inactive)
14,CCc1cc2c(Sc3nc4ccccc4s3)ncnc2s1,11.1% (inactive)
15,Cc1nc(-c2ccc(S(=O)(=O)Oc3ccccc3Cl)s2)cs1,4.35% (inactive)
16,O=C(COc1ccc(S(=O)(=O)N2CCOCC2)cc1)N1CCCCCC1,-3.92% (inactive)
17,COc1ccccc1-c1cc(C(=O)N2CCN(c3ccccc3)CC2)no1,-4.77% (inactive)
18,COc1ccc(NS(=O)(=O)c2ccc(C)c(C(=O)NNC(=O)c3ccccc3O)c2)cc1,5.14% (inactive)
19,CC(C)(C)c1ccc(C(=O)N2CCN(Cc3ccccc3)CC2)cc1,4.6% (inactive)
